# Data: PubChem BioAssay AID624002 (National Center for Advancing Translational Sciences (NCATS), 2012)
# This is one part of the list. Inconclusive results are not listed. Active and inactive are the calls of the source. Calls come from the whole dose curve; as a rule, active = well fitted inhibition curve with a large enough effect; inconclusive = small, poorly fitted or top-dose-only effect; inactive = no such curve, though single readings can be large or run the other way.
# Biological target: Isocitrate dehydrogenase [NADP] cytoplasmic (Homo sapiens) (UniProt O75874)
# Sequence (O75874 whole entry R132H, change not shown): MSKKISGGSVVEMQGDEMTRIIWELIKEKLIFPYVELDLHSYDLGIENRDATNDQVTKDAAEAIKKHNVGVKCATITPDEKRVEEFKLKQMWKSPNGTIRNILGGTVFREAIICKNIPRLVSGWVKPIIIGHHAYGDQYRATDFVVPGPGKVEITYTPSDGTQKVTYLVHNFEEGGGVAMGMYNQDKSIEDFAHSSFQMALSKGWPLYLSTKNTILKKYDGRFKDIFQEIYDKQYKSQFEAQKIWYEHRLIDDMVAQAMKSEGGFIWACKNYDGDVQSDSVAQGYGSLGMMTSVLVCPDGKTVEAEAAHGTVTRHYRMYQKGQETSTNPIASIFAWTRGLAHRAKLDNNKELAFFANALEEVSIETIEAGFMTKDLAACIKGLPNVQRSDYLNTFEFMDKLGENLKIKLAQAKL
# Experiment: qHTS for Inhibitors of mutant isocitrate dehydrogenase 1 (IDH1): Confirmation of Cherrypicks; note: nearly all actives have a fitted effect of over 50% in size
# Conditions: IDH1 R132H enzyme, NADPH diaphorase/resazurin fluorescence; series mostly up to 76.6 µM
# From the text: Malignant glioblastomas (WHO grade IV), including primary and secondary glioblastomas, are among the most lethal with a median survival of one year, and unfortunately they are also the most prevalent type of brain tumors. By and large the standard of care of gliomas remains the use of the oral alkylating agent temozolomide and radiotherapy following surgical tumor resection. There is an urgent unmet medical need for novel therapeutics for gliomas. IDH mutations occur in up to 70% of grade II-IV secondary glioblastomas, and IDH1 R132H is the most prevalent mutation. […] Wild-type IDH1 catalyzes the conversion of isocitrate to -ketoglutarate with the concomitant reduction of NADP+ to NADPH. In contrast, IDH1 R132H catalyzes the conversion of -ketoglutarate to 2-hydroxyglutarate (2-HG) with the concomitant oxidation of NADPH to NADP+ [5]. Recently, a second significant advancement for the field was the finding that IDH is an oncogene, and that its metabolic product 2-HG may contribute to the pathogenesis of IDH-mutated cancers. […] Although this link to cancer is tantalizing, the direct evidence of how 2-HG drives pathogenesis of gliomas and AML remains a subject of further research. The goal of this screen is to find small-molecule inhibitors of IDH1 R132H using a biochemical assay that measures substrate NADPH consumption through the use of a diaphorase/resazurin-coupled system. Inhibition of the IDH1 R132H enzymatic reaction leads to an increase in the amount of NADPH relative to a DMSO control and a concomitant increase in the fluorescence of the diaphorase/resazurin enzyme product resorufin at 590 nm. Compounds were screened as a concentration-titration series that ranged from 76 microM to 0.15 uM. NIH Molecular Libraries Probe Production Network [MLPCN] NIH Chemical Genomics Center [NCGC] MLSCN Grant: R03 DA032129 PI Name: Dr. Lenny Dang
# Enzyme buffer was dispensed into black, solid 1536-well plates at 3 microL/well in 20 mM Tris buffer, pH 7.5, containing final concentrations of 10 mM MgCl2, 20 mM NaCl, 0.001% Tween20, 0.05% BSA, 2 mM beta-ME and 5.2 nM IDH1 R132H. Then, 23 nL of compounds or DMSO were delivered to each well using a pin tool. The inherent compound fluorescence was measured at this point at 590 nm on a ViewLux plate reader (Ex 525, Em 598, bodipy filter). The substrate buffer (3 uL; 20 mM Tris buffer, pH 7.5, containing final concentrations of 10 mM MgCl2, 20 mM NaCl, 0.001% Tween20, 0.05% BSA, 0.008 mM NADPH, and 1 mM a-ketoglutarate) was added to start the enzymatic reaction, and the plate was briefly spun at 270xg. After the reaction was allowed to progress for 80 minutes at room temperature, the remaining NADPH was detected with the diaphorase/resazurin-coupled system. Three microL of detection buffer (20 mM Tris buffer, pH 7.5, containing final concentrations of 10 mM MgCl2, 20 mM NaCl, 0.001% Tween20, 0.05% BSA, 0.53 uM diaphorase and 0.012 mM resazurin) was added, and after 5 minutes the fluorescence at 590 nm was measured on an Envision plate reader (Ex 544, Em 590, bodipy filter, 10 flashes). The %Activity was determined from the corrected fluorescence values. As no specific IDH1 R132H inhibitors have been identified in the literature, 1x (5.2 nM) and 0x IDH1 R132H enzyme controls (untreated) were included to normalize % Activity of identified inhibitors; 0x enzyme values corresponded to 100 % Activity (full inhibition), while 1x IDH1 R132H enzyme values were used to normalize 0 %A ctivity (no inhibition). Concentration-response curves were fitted to the signals arising from the resulting fluorescence. The concentration-response curves were then classified based on curve quality (r2), response magnitude and degree of measured activity, and compounds were subsequently categorized based on their curve class. […] Keywords: Isocitrate dehydrogenase, IDH1, IDH1 R132H, 2-HG, 2-hydroxyglutarate, AML, glioma, MLSMR, MLPCN, NIH Roadmap, qHTS, NCGC
# Potency is the fitted concentration of half-maximal effect.
row,SMILES,Potency
1,COc1ccc(C(CCN(Cc2ccc(OC)c(OC)c2)C(=O)CCl)c2ccccc2)cc1 (centres undefined),15.8 µM (active)
2,CC(C)Nc1nc(N(c2ccccc2)c2ccccc2)nc(-n2ccnc2)n1,39.8 µM (active)
3,Cc1ccc2nc(N3C(=O)C(O)=C(C(=O)c4ccco4)C3c3cccc(O)c3)sc2c1 (centres undefined),28.2 µM (active)
4,COC(=O)c1ccc(-c2c(-c3ccccc3)ncc3cc(OC)c(OC)cc23)cc1,12.6 µM (active)
5,COc1ccc(/C=C2/SC(=O)N(CCCCCC(=O)Nc3ccccc3C(=O)O)C2=S)cc1,39.8 µM (active)
6,CCOC(=O)c1oc2c(CN3CCN(CCO)CC3)c(O)c(CC)cc2c(=O)c1-c1nc2ccccc2s1,22.4 µM (active)
7,CCOC(=O)c1ccc(N2C(=O)c3n[nH]c(-c4ccco4)c3C2c2ccc(O)cc2)cc1 (centres undefined),39.8 µM (active)
8,COc1ccc(Cl)cc1-n1c(=S)sc2c(=O)n(-c3ccc(F)cc3)c(SCC(=O)O)nc21,7.94 µM (active)
9,Cn1c(COc2ccc(Cl)cc2)nc2ccccc2c1=O,inactive
10,COc1ccc(/C=N/Nc2cc(N3CCOCC3)nc(C)n2)c(OC)c1,15.8 µM (active)
11,COc1cc(/C=C2/SC(=S)N(Cc3ccccc3)C2=O)cc(OC)c1O,39.8 µM (active)
12,CCCCOc1ccc(CN2C(=O)C(=O)c3cc(Br)cc(C)c32)cc1OC,22.4 µM (active)
13,CCC(C)(C)NC(=O)C(c1cccn1C)N(Cc1ccc(C)cc1)C(=O)Cn1nnc2ccccc21 (centres undefined),25.1 µM (active)
14,CCCCC(=O)NC(c1ccc(OC)c(OC)c1)c1ccc2cccnc2c1O (centres undefined),inactive
15,CCCNc1ncnc2c1c(-c1ccccc1)cn2-c1ccc(OCC)cc1,11.2 µM (active)
16,CCCOc1ccc(C2c3c(-c4ccccc4O)n[nH]c3C(=O)N2Cc2cccnc2)cc1 (centres undefined),14.1 µM (active)
17,N#CC1=C(N)C(C#N)(C#N)[C@H](c2ccsc2)[C@H]2COCC=C12,44.7 µM (active)
18,CCCc1nc2c(c(=O)c3ccccc3n2C)c(=O)n1C1CCCCCC1,8.91 µM (active)
19,Cc1cccc(N(C(=O)Cc2cccs2)C(C(=O)NC2CCCC2)c2ccsc2)c1 (centres undefined),3.55 µM (active)
20,Cc1nc(-c2ccc(Cl)cc2)sc1C(=O)CBr,44.7 µM (active)
21,COC(=O)c1cccc(N(C(=O)c2ccco2)C(C(=O)NC2CCCC2)c2ccco2)c1 (centres undefined),22.4 µM (active)
22,Cc1nc(C)c(C(=O)N(c2ccc(C)c(C)c2)C(C(=O)NCc2ccco2)c2ccccc2)s1 (centres undefined),17.8 µM (active)
23,O=C1c2cccc3cccc(c23)C(=O)N1CCCCCc1n[nH]c(=S)o1,39.8 µM (active)
24,Cc1ccc(-c2nn(-c3ccccc3)cc2/C=C2\SC(=S)N(CCCCCC(=O)O)C2=O)o1,22.4 µM (active)
25,COc1cc(/C=C2/C(=O)ON=C2C)ccc1OCc1ccccc1F,44.7 µM (active)
26,COc1cc2c(-c3ccc4c(c3)OCO4)c(-c3ccsc3)oc(=O)c2cc1OC,6.31 µM (active)
27,CCCc1[nH]nc2c1C(c1ccc(OC)c(Cn3nc(C)c(Br)c3C)c1)C(C#N)=C(N)O2 (centres undefined),31.6 µM (active)
28,O=C(NC(Nc1nc2ccc([N+](=O)[O-])cc2s1)(C(F)(F)F)C(F)(F)F)c1ccccc1,3.55 µM (active)
29,C(=N/Nc1cc(N2CCOCC2)nc(N2CCOCC2)n1)/c1ccccc1,39.8 µM (active)
